Compound activity: PubChem, National Center for Advancing Translational Sciences (NCATS)
Hits are enriched below; roughly 9.2% of the tested compounds scored in any of these assays.
ELG1 repair inh: inhibitors of ELG1-dependent DNA repair in HEK293T cells; 2.3% of 330,000 active; HEK293T ELG1-luciferase reporter, luminescence, 16 h; DNA damage induced by 5-fluorouridine; AID 504467; Potency, µM (top dose mostly 46.1 µM), most hits filed as inhibitors; also: nearly all actives have a fitted effect of over 55% in size
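Quantitative HTS, concentration-response format. 2,000 cells/well co-treated with 5-fluorouridine and compound, 16 hr in 5% CO2 at 37 °C; ONE-Glo luminescence read after 30 min.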
Rab9 prom act: activates the Rab9 promoter; Huh7 Rab9 promoter-luciferase reporter, luminescence, 24 h; Potency, µM (titrated, usually from 9.22 µM), actives largely listed as activators; 2.8% of 320,000 active; also: nearly all actives have a fitted effect of over 60% in size
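Huh7 cells stably carrying Rab9 promoter–luciferase reporter, plated 1500 cells/well, compound added after 2 h and incubated 24 h at 37 °C; luciferase luminescence then read after 10 min with detection reagent.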
FLuc modulator: inhibits or activates purified firefly luciferase, miR-21 counter-screen; P08659; purified FLuc, Km substrates, luminescence inhibition; Potency, µM (top dose mostly 57.5 µM), hits mostly inhibitors; 6.9% of 360,000 active; AID 588342; also: nearly all actives have a fitted effect of over 55% in size
Target sequence (P08659 whole entry, looked up): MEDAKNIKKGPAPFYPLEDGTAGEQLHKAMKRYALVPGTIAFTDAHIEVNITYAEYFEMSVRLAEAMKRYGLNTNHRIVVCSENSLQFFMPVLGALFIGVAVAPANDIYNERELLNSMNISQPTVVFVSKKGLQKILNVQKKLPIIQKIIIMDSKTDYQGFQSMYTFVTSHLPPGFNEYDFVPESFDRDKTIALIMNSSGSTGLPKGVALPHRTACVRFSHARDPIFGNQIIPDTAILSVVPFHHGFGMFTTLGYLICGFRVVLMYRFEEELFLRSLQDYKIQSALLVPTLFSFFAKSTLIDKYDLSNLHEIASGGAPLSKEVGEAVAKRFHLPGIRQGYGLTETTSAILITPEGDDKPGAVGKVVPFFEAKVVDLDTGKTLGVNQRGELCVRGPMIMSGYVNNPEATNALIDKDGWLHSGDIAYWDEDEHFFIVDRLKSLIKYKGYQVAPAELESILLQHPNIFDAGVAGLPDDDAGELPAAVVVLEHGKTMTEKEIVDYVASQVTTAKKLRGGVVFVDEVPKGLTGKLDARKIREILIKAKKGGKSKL
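Purified P. pyralis luciferase, 10 nM final, with Km-level 10 uM D-luciferin and 10 uM ATP in 50 mM Tris acetate pH 7.5, 10 mM Mg acetate, 0.01% Tween-20, 0.05% BSA; 6-point qHTS titration about 60 µM downward; luminescence read.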
SMN2 splice up: SMN2 splice variant enhancement; Potency, µM (highest dose often 46.1 µM), most hits filed as activators; 2.8% of 210,000 active; AID 1458; HEK293 SMN2-luciferase splicing reporter, luminescence, 30-36 h; also: nearly all actives have a fitted effect of over 55% in size
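HEK293 cells carry an SMN2 minigene-luciferase reporter in which exon 7 inclusion puts luciferase in frame. Cells were seeded at 2000 cells/well, attached for 10-12 hours, then exposed to compounds for 30-36 hours at 37C before ONE-Glo luminescence.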
NPC1 prom act: activates the NPC1 promoter. AID 485313. Potency, µM (series often up to 9.22 µM), actives largely listed as activators. Huh7 NPC1 promoter luciferase reporter, 24 h. 2.4% of 320,000 active; also: nearly all actives have a fitted effect of over 60% in size
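In 1536-well qHTS, Huh7 cells harboring an NPC1 promoter–luciferase construct received compound for 24 h; activation was quantified by luminescence following luciferase reagent addition.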
ELG1 genotoxic: induces genotoxicity in HEK293T cells with luciferase-tagged ELG1; HEK293T ELG1-luciferase reporter, luminescence, 16 h; Potency, µM (titrated, usually from 46 µM), hits mostly activators; 1.3% of 330,000 active; also: nearly all actives have a fitted effect of over 60% in size
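Screening used a luciferase reporter fused to human ELG1 in HEK293T cells. Luminescence was read on a CCD plate imager after 16 hr exposure and 30 min ONE-Glo incubation.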
Each line names hits and unclear results; the compound was inactive in the other large screens. Calls follow the shape of the dose curve; as a rule, active = well fitted curve in the direction sought with a large enough effect; inconclusive = small, poorly fitted or top-dose-only effect, or another doubt; inactive = no such curve, though single readings can be large; an effect the other way counts as inactive or inconclusive.

Cc1cc(=O)n(CC(=O)N2CCCCC2)c2c1c(C)nn2C	none (no result: ELG1 repair inh, Rab9 prom act, SMN2 splice up, NPC1 prom act, ELG1 genotoxic)
CCC(C)c1ccc(-c2cc(C(=O)OCC(=O)Nc3cc(C)on3)c3ccccc3n2)cc1 (stereo not drawn)	ELG1 repair inh inconclusive, Rab9 prom act 1.6µM, FLuc modulator 2.7µM, SMN2 splice up 22µM, NPC1 prom act inconclusive, ELG1 genotoxic 1.8µM
O=C(NCCc1ccccc1)C(c1cccs1)N(C(=O)CCl)c1ccc(Cl)cc1 (stereo not drawn)	ELG1 repair inh 18.4µM
Cc1c(C(=O)Nc2nc3ccccc3[nH]2)oc2ccc(Br)cc12	ELG1 repair inh inconclusive, Rab9 prom act inconclusive, FLuc modulator 7.6µM, ELG1 genotoxic inconclusive (no result: SMN2 splice up)
COc1ccc(N=C(NN)c2ccc3ccccc3n2)cc1	ELG1 repair inh inconclusive, FLuc modulator 6.7µM, ELG1 genotoxic inconclusive
Cc1cc(C(=O)NCCN2CCN(c3cccc(Cl)c3)CC2)n(-c2ccccc2)n1	ELG1 repair inh 8.2µM
O=C(NCc1ccccn1)Nc1ccccc1Cl	ELG1 repair inh inconclusive, ELG1 genotoxic inconclusive (no result: SMN2 splice up)
CN1CCc2c(OCc3ccc(F)cc3)cccc2C1=O	none
COc1ccc(/C=C/c2ccc3c(Br)ccc(O)c3n2)cc1	ELG1 repair inh inconclusive, Rab9 prom act inconclusive, FLuc modulator 5.36µM, NPC1 prom act inconclusive, ELG1 genotoxic inconclusive (no result: SMN2 splice up)
CC(=O)N1CCCN(Cc2cn(-c3cc(C)ccc3C)nc2-c2ccccc2)CC1	none (no result: SMN2 splice up)
CC1=C(C(=O)Nc2ccccc2F)C(c2cccs2)NC(=S)N1 (stereo not drawn)	none
COc1ccc2oc(C(=O)Nc3ccccc3N3CCOCC3)c(C)c2c1	FLuc modulator inconclusive, NPC1 prom act inconclusive (no result: SMN2 splice up)
Cc1ccc2nc(-c3ccc(NC(=O)c4ccccc4S(C)(=O)=O)cc3)sc2c1	FLuc modulator 21.3µM (no result: ELG1 repair inh, Rab9 prom act, SMN2 splice up, NPC1 prom act, ELG1 genotoxic)
COc1cccc(NC(=O)COc2cc(O)c3c(c2)OC(C)(C)CC3=O)c1	ELG1 repair inh inconclusive, Rab9 prom act inconclusive, FLuc modulator 4.3µM, NPC1 prom act inconclusive (no result: SMN2 splice up)
CCOc1ccc(N2CC(C(=O)N3CCN(C(=O)c4ccco4)CC3)CC2=O)cc1 (stereo not drawn)	none (no result: SMN2 splice up)
O=C(C1CCC1)N1CCc2cc(S(=O)(=O)N3CCN(c4ccccn4)CC3)ccc21	ELG1 repair inh 18µM
Cc1ccc(/C=C/C(=O)c2c(C)cc(C)[nH]c2=O)cc1	ELG1 repair inh 21µM
O=C(CNc1ccc(F)cc1)c1ccccc1	ELG1 repair inh inconclusive, FLuc modulator 15.1µM, ELG1 genotoxic inconclusive
Cc1cc(N=Nc2ccc(Cl)cc2)cc(CN2CCOCC2)c1O	FLuc modulator 17µM (no result: SMN2 splice up)
CC(=O)Nc1cccc(NC(=O)c2cccc(OCc3ccccc3)c2)c1	ELG1 repair inh inconclusive, FLuc modulator 27µM (no result: SMN2 splice up)
Cc1c(NS(=O)(=O)c2cccc(C(=O)N3CCC(C)CC3)c2)c(=O)n(-c2ccccc2)n1C	none (no result: Rab9 prom act, FLuc modulator, SMN2 splice up, NPC1 prom act)
COc1ccc(-n2nnnc2C2CCN(S(=O)(=O)c3ccc(NC(C)=O)cc3)CC2)cc1	none (no result: ELG1 repair inh, Rab9 prom act, NPC1 prom act, ELG1 genotoxic)
O=C(Nc1ccc(N2CCN(C(=O)c3cccs3)CC2)cc1)c1ccccc1F	ELG1 repair inh inconclusive (no result: SMN2 splice up)
CN(C)/C=C/C(=O)c1cccc([N+](=O)[O-])c1	none
NC(=O)c1ccc(CSc2nc3ccccc3s2)cc1	ELG1 repair inh inconclusive, Rab9 prom act 2.8µM, FLuc modulator inconclusive, NPC1 prom act inconclusive, ELG1 genotoxic inconclusive (no result: SMN2 splice up)
Cc1ccc(C(=O)Nc2cccc(-c3cn4ccccc4n3)c2)cc1	ELG1 repair inh inconclusive, Rab9 prom act inconclusive, FLuc modulator 6µM (no result: SMN2 splice up)
COc1ccccc1C(=O)NNC(=S)NC(=O)c1ccco1	ELG1 repair inh inconclusive (no result: SMN2 splice up)
Cc1ccc(C)c(N(CC(=O)Nc2ccc(-c3nc4ccc(C)cc4s3)cc2)S(C)(=O)=O)c1	none
Cc1ccc(S(=O)(=O)N2CCOCC2)cc1C(=O)NC1=NCCS1	none (no result: Rab9 prom act, FLuc modulator, SMN2 splice up, NPC1 prom act)
COc1ccccc1NC(=O)COC(=O)CNC(=O)c1ccc(OC)c(OC)c1	ELG1 repair inh inconclusive, SMN2 splice up 5µM, ELG1 genotoxic 18µM
O=C(OC1CCCCC1)c1ccc(NC(=O)C2CCCCC2)cc1	ELG1 repair inh inconclusive, FLuc modulator inconclusive
O=[N+]([O-])c1cccc(/C=N\Nc2ccc3ccccc3n2)c1O	none (no result: ELG1 repair inh, Rab9 prom act, FLuc modulator, NPC1 prom act, ELG1 genotoxic)
O=C(CN1C(=O)S/C(=C\c2cccc(Cl)c2)C1=O)NC1C=CS(=O)(=O)C1 (stereo not drawn)	none (no result: SMN2 splice up)
Nc1sccc1C(=O)c1ccc(Cl)cc1	ELG1 repair inh inconclusive, Rab9 prom act inconclusive, FLuc modulator inconclusive, ELG1 genotoxic 11µM
CCN(CC)C(=O)C1CCN(S(=O)(=O)c2ccc3c(c2)CCCN3C(=O)C2CCC2)CC1	ELG1 repair inh 23µM (no result: SMN2 splice up)
Cc1ccc(C(=O)CN2C(=O)NC3(CCCCCC3)C2=O)c(C)c1	ELG1 repair inh inconclusive, Rab9 prom act inconclusive, FLuc modulator inconclusive, NPC1 prom act 4µM, ELG1 genotoxic 16µM (no result: SMN2 splice up)
O=C(c1ccncc1)N1CCc2ccccc2C1	none (no result: SMN2 splice up)
COc1ccc(CCNC(=O)NC23CC4CC(CC(C4)C2)C3)cc1	FLuc modulator inconclusive
Cc1c(C(=O)O)cccc1-c1ccc(/C=C2/NC(=O)N(c3ccccc3)C2=O)o1	ELG1 repair inh inconclusive, Rab9 prom act 1µM, FLuc modulator 9.5µM, NPC1 prom act inconclusive (no result: SMN2 splice up)
CCN1C(=O)c2cccc3c(NC(=O)c4ccc(OC)c(OC)c4)ccc1c23	ELG1 repair inh inconclusive, ELG1 genotoxic 14.6µM (no result: SMN2 splice up)
O=C(N=C1SC2CS(=O)(=O)CC2N1c1ccc(Cl)c(Cl)c1)C1CCCO1 (stereo not drawn)	none (no result: SMN2 splice up)
CC1CN(C(=O)Nc2ccc(C(=O)NCCc3ccccc3)cc2)c2ccccc2S1 (stereo not drawn)	SMN2 splice up 14µM (no result: ELG1 repair inh, Rab9 prom act, NPC1 prom act, ELG1 genotoxic)
